{
  "source": "PubChem BioAssay (NCATS)",
  "note": "Results filed as inconclusive are left out. Active and inactive are the calls of the source. The call rests on the fitted dose curve; in most records, active means well fitted cell-killing curve with a large enough effect; inconclusive means small, poorly fitted or top-dose-only effect; inactive means flat fitted curve, though single readings scatter. Potency means the concentration at half of the fitted maximal effect.",
  "data": [
    {"test": "Cell Viability - LYMP2-018 (AID 985);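 further: compound exposure lasted 24 hr at 37 °C; nearly all actives have a fitted effect of over 50% in size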;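 on activity change, negative = cytotoxicity: plate controls were DMSO only for no effect and tetraoctylammonium bromide at 92 µM for full effect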", "conditions": "LYMP2-018 lymphoblastoid cells, viability (qHTS); series mostly up to 92.2 µM; activity change, negative = cytotoxicity: at the top concentration", "from_the_text": "NIH Chemical Genomics Center [NCGC]\nNIH Molecular Libraries Screening Centers Network [MLSCN]\nNational Institutes of Environmental Health Sciences [NIEHS]\nNational Toxicology Program [NTP]\nWe have developed a 1536-well cell-based assay for quantitative high throughput screening (qHTS) against a number of cell lines to determine in vitro cytotoxicity of small molecules. This particular assay uses a human lymphoblastoid cell line (LYMP2-018) purchased from Coriell Institute for Medical Research.\nNCGC Assay Protocol Summary:\nThe CellTiter-Glo luminescent cell viability assay (Promega) is a homogeneous method to measure the number of viable cells in culture. The end point readout of this assay is based on quantitation of intracellular ATP, an indicator of metabolic activity, using the luciferase reaction. Luciferase catalyzes the oxidation of beetle Luciferin to oxyluciferin and light in the presence of ATP. The luminescent signal is proportional to amount of ATP present.\nUsing the CellTiter-Glo luminescent cell viability assay, the amount of cellular ATP was measured in the lymphoblastoid cell line with complete culture medium following compound treatment for 24 hours. The assay was performed in opaque white Kalypsys 1536-well plates. In the screen, tetraoctylammonium bromide was used as positive control. Library compounds were measured for their ability to cause acute toxicity in the cell line, as reflected by a decrease in intracellular ATP levels, in a concentration-dependent manner. […] AC50 values were determined from concentration-response data modeled with the standard Hill equation.\nqHTS protocol for CellTiter Glo lymphoblastoid cellular assay\n[Step] [Parameter] [Value] [Description]\n1. Reagent; 5 uL; 2500 lymphoblastoid cells/well\n2. Time; 5 hr; 37 C incubation\n4. Controls; 23 nL; Tetraoctylammonium bromide 6.4pM to 92 uM\n5. Time; 24 hr; 37 C incubation\n6. Reagent; 5 uL; CellTiter Glo reagent\n7. Time; 30 min; Room Temperature\n8. Detection; Luminescence; Viewlux plate reader\nKeywords: cell viability, cytotoxicity, lymphoblastoid cell line, luminescence, NTPHTS, NTPHTS_NCGC, NIEHS, DSSTox, MLSMR, MLSCN, NIH Roadmap, qHTS, NCGC", "values": [
      {"smiles": "NC(=O)c1ncn([C@@H]2O[C@H](CO)[C@@H](O)[C@H]2O)n1", "activity change, negative = cytotoxicity": "-14.4% (inactive)"},
      {"smiles": "Cc1c(O)cccc1C(=O)N[C@@H](CSc1ccccc1)[C@H](O)CN1C[C@H]2CCCC[C@H]2C[C@H]1C(=O)NC(C)(C)C", "Potency": "50.1 µM (active)"},
      {"smiles": "Oc1cccc(O)c1", "activity change, negative = cytotoxicity": "-9.81% (inactive)"},
      {"smiles": "Cc1cc2nc3c(=O)[nH]c(=O)nc-3n(C[C@H](O)[C@H](O)[C@H](O)CO)c2cc1C", "activity change, negative = cytotoxicity": "0.387% (inactive)"},
      {"smiles": "[Cl][In]([Cl])[Cl]", "activity change, negative = cytotoxicity": "-12.7% (inactive)"},
      {"smiles": "CCCCCCCCCCCCOS(=O)(=O)O", "Potency": "inactive"},
      {"smiles": "CC1(C)[C@@H]2CC[C@@]1(C)C(=O)C2", "activity change, negative = cytotoxicity": "-17.2% (inactive)"},
      {"smiles": "NCCNCCNCCN", "activity change, negative = cytotoxicity": "-10.8% (inactive)"},
      {"smiles": "Cc1cc(CC(=O)O)n(C)c1C(=O)c1ccc(Cl)cc1", "activity change, negative = cytotoxicity": "5% (inactive)"},
      {"smiles": "Nc1ccc(S(=O)(=O)Nc2nccs2)cc1", "activity change, negative = cytotoxicity": "-5.97% (inactive)"},
      {"smiles": "COc1ccccc1O", "Potency": "inactive"},
      {"smiles": "O=C1c2c(O)cccc2Cc2cccc(O)c21", "activity change, negative = cytotoxicity": "0.561% (inactive)"},
      {"smiles": "CC12CCC(CC1)C(C)(C)O2", "activity change, negative = cytotoxicity": "3.27% (inactive)"},
      {"smiles": "O=C1O[C@H]([C@@H](O)CO)C(O)=C1O", "activity change, negative = cytotoxicity": "-11.6% (inactive)"},
      {"smiles": "NCCNCCNCCNCCN", "activity change, negative = cytotoxicity": "-12.8% (inactive)"},
      {"smiles": "CCCCOC(=O)c1ccc(O)cc1", "activity change, negative = cytotoxicity": "-3.76% (inactive)"}
    ]}
  ]
}
